HepG2 tox: HepG2 cytotoxicity, counter-screen for TGF-b inhibitors | HepG2 CAGA-GFP viability, ATP luminescence, 18 h | Potency, µM (titrated, usually from 46.1 µM), for the others: top-dose activity change, negative = cytotoxicity, hits mostly cytotoxic | 0.76% of 410,000 active | AID 588856; further: potency means the concentration at half of the fitted maximal effect
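HepG2 CAGA-GFP cells (1000/well, DMEM with 1% FBS) received compound, then TGF-beta at 500 pg/mL final, and were incubated 18 hours at 37 degrees C. Viability was read by CellTiter-Glo luminescence. Media-only wells were set as complete cell-killing and DMSO as no toxicity.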
DT40 TDP1 CPT: growth inhibition of DT40 Tdp1-/-;hTDP1 cells with camptothecin (screen for TDP1 inhibitors) | chicken DT40 Tdp1-/-;hTDP1 cells + 20 nM CPT, ATP luminescence, 48 h | Potency, µM (top dose mostly 46.2 µM), inactives show top-dose activity change, negative = growth inhibition, most hits filed as inhibitors | 12% of 420,000 active; further: potency means the concentration at half of the fitted maximal effect; on the % scale 0 is the no-effect control and ±100 the full control effect; nearly all actives have a fitted effect of over 55% in size
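Cell growth measured by CellTiter-Glo luminescence after a minimum 48 h, 37 C compound exposure with 20 nM CPT in Tdp1-knockout DT40 cells stably expressing hTDP1, seeded 400/well; qHTS titration format.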
S-ASM inh: blocks human secretory acid sphingomyelinase; AID 504937; Potency, µM (series often up to 57.5 µM), without a hit: at the top dose activity change, negative = inhibition, usual class: inhibitors; P17405; 0.006% of 340,000 active; placental ASM, HMU-PC fluorogenic substrate, 60 min; further: potency means the concentration at half of the fitted maximal effect
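Fluorescence read-out (Ex 386 nm, Em 447 nm) after stopping the reaction at pH 10. Enzyme: ASM from human placenta; substrate HMU-PC0, 9 uM final; 60 min, 37 °C. Compound preincubation 10 min, ambient temperature.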
IL1B secr inh: blocks inflammasome-driven IL-1 beta release; activity change, % at 57.5 µM; AID 743279; 4.7% of 360,000 active; THP-1 LPS/ATP IL-1B secretion, AlphaLISA, 16 h; hits give low values; in the data active means activity change below about -50%; inconclusive means mostly about -30% to -49%; further: on the % scale 0 is the no-effect control and ±100 the full control effect
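Secreted IL-1B measured by AlphaLISA bead assay after 16 h compound exposure of THP-1 cells; compounds (final up to 57.5 uM) added 1 h before LPS (250 ng/mL) and ATP (1.25 mM) stimulation; lower signal means less secretion.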
TGFb SMAD3 inh: inhibitors of TGF-b signaling; HepG2 CAGA-GFP TGF-b/SMAD3 reporter, GFP fluorescence, 18 h; TGF-beta stimulated, 500 pg/mL final; Potency, µM (highest dose often 46.1 µM), for inactives: at the highest dose activity, negative = inhibition, actives largely listed as inhibitors; 1.2% of 410,000 active; AID 588855; further: potency means the concentration at half of the fitted maximal effect; on the % scale 0 is the no-effect control and ±100 the full control effect; nearly all actives have a fitted effect of over 65% in size
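First, reporter cells (HEPG2 CAGA-GFP) rested 2 h at 37 degrees C. Next, compounds were pinned in and TGF-beta added to 500 pg/mL final. After 18 h, GFP was imaged per cell and summed per well.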
DT40 TDP1 no CPT: qHTS for Inhibitors of human tyrosyl-DNA phosphodiesterase 1 (TDP1): qHTS in cells in absence of CPT. 15% of 420,000 active. AID 686978, 2013. DT40 Tdp1-/- hTDP1 cells, no CPT, ATP luminescence, 48 h. Potency, µM (titrated, usually from 46.2 µM), without a hit: top-dose activity change, negative = growth inhibition, actives largely listed as inhibitors; further: potency means the concentration at half of the fitted maximal effect; on the % scale 0 is the no-effect control and ±100 the full control effect; nearly all actives have a fitted effect of over 55% in size
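Camptothecin absent (DMSO only). Human TDP1-complemented DT40 knockout cells, 400 cells/well, 37 °C for minimum 48 hr; ATP measured via CellTiter-Glo, 30 min dark incubation, luminescence.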
* = called active by the depositor; ? = inconclusive; · = not tested or not shown; [ ] = another dose, or the depositor's remark. An excerpt weighted towards active compounds, which were near 19% of everything screened. Unless noted, the call rests on the fitted dose curve; in most records, active means well fitted curve in the direction sought with a large enough effect; inconclusive means small, poorly fitted or top-dose-only effect, or another doubt; inactive means no such curve, though single readings can be large; an effect the other way counts as inactive or inconclusive.

SMILES	HepG2 tox	DT40 TDP1 CPT	S-ASM inh	IL1B secr inh	TGFb SMAD3 inh	DT40 TDP1 no CPT
Cc1cccc(OCCn2cccc2/C=C2/C(=O)NC(=O)N(Cc3ccco3)C2=O)c1	-3%	0%	-19%	?	-2%	-5%
Cc1c(Cl)cccc1NC(=O)c1oc2ccc(S(=O)(=O)N3CCC4(CC3)OCCO4)cc2c1C	-3%	4.1µM*	·	·	-9%	4.1µM*
Fc1ccccc1CNCCc1ccc2c(c1)OCO2	-23%	-1%	2%	0	8%	-28%
COc1ccc(C(=O)C2CCCN(Cc3ccccn3)C2)c(OC)c1 (stereo unspecified)	-10%	21µM*	-2%	10	3%	15µM*
Cc1ccc(P(=O)(O)c2ccc(C)cc2)cc1	0%	?	-3%	-22	-20%	?
C#C[C@]1(O)CCC2C3C(CC[C@@]21C)[C@@]1(C)CC[C@@H](O)CC1=C[C@H]3O (stereo partly specified)	-11%	?	0%	22	15%	23µM*
CCn1c(NN=O)nc2ccccc21	-28%	7.3µM*	0%	100	?	?
Cc1cc(=O)[nH]c(SCc2nc3ccccc3c(=O)n2-c2ccccc2C)n1	0%	-1%	0%	39	14%	-19%
O=C(Nc1ccc(Cl)cc1)Nc1nccs1	-22%	4.1µM*	-3%	13	-13%	2.9µM*
O=c1[nH]c(=S)n(C2CC2)c(O)c1C=NCC1CCCO1 (stereo unspecified)	-15%	7%	-2%	4	-22%	-5%
CC(=O)OCC(=O)[C@H]1CC[C@H]2[C@@H]3CC=C4C[C@@H](O)CC[C@]4(C)[C@H]3CC[C@]12C	-6%	?	-2%	4	4%	-7%
O=P(N1CCCCCC1)(N1CCCCCC1)N1CC1	7%	?	0%	2	1%	-14%
COc1ccc(CC(=O)C2C(=O)N(C)c3ccccc32)cc1OC (stereo unspecified)	-19%	-11%	-1%	4	-27%	?
S=C(S)N1CCCC1	0%	0.06µM*	0%	5	13%	0.053µM*
O=C(CN1CCN(c2ccccc2)CC1)Nc1ccccc1C(=O)NCCc1ccccc1	-2%	?	·	-24	-4%	?
Cc1ccc(OCCOc2cccc(C=C3C(=O)NC(=O)NC3=O)c2)cc1	0%	?	-8%	-5	0%	18µM*
C=CCN1C(=O)C2(C(C(=O)OC)=C(N)Oc3c2c(=O)oc2ccccc32)c2ccccc21 (stereo unspecified)	5%	?	·	·	5%	?
O=c1ccc2cc(OC3OC(CO)C(O)C(O)C3O)c(O)cc2o1 (stereo unspecified)	·	?	·	·	·	-2%
Cc1nc2ccc(Cl)cc2c(=O)n1-c1cccc(Cl)c1	2%	?	1%	0	-1%	?
ClCCN(CCCl)c1ccc(C=Cc2ccncn2)cc1	-9%	6.5µM*	362%	?	22%	9.2µM*
CCn1nc(-c2cccs2)nc2c(=O)n(C)c(=O)nc1-2	0.35µM*	0.58µM*	1%	-68*	?	1.2µM*
CC(C)c1ccc(NC(=O)CN2C(=O)CN=C(c3ccccc3)c3ccccc32)cc1	5%	-17%	·	·	-1%	?
